Key:
[1] = biological target: T1, Aspartate--tRNA(Asp/Asn) ligase (Mycobacterium tuberculosis (strain ATCC 25618 / H37Rv)) (UniProt P9WFW3); test: Assay for Asp RNA synthetase-1 from Mycobacterium tuberculosis; format: functional; set-up: scale not given: direction of the effect not stated beside the values; details: 30 µM; also: in the data most compounds retested in dose-response had high values
T1 sequence (whole entry): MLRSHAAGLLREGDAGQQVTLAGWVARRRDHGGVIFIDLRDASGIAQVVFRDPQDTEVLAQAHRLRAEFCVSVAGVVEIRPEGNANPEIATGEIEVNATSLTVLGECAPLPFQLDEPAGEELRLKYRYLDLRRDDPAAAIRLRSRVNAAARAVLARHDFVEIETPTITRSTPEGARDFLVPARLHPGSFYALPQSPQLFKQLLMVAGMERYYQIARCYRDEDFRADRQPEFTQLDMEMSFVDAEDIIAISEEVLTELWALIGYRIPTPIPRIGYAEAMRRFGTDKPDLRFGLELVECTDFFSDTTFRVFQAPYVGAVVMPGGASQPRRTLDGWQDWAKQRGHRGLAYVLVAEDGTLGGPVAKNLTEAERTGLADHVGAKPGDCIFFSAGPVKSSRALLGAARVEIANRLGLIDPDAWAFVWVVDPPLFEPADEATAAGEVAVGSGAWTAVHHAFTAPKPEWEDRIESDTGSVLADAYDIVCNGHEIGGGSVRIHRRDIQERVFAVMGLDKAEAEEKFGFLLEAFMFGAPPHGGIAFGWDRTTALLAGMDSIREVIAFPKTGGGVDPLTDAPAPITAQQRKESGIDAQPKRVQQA

[2] = biological target: Shiga toxin 2 (Escherichia coli O157:H7) (UniProt P09385+P09386); test: E. coli 0.157:H7 Shiga Toxin SOP - stx2 screening assay; format: functional; set-up: scale not given: direction of the effect not stated beside the values; details: 30 µM

| SMILES | Percent Effect [1] | Percent Effect [2] |
| --- | --- | --- |
| O=C(Cc1ccccc1F)N1CCN(C(=O)c2cccc(F)c2)CC1 | 23.6% | -39.5% |
| Cc1nnc2n1CCN(C(=O)c1cc(Cl)c[nH]1)C2 | -0.345% | 2.46% |
| NC(=O)C1CN(C(=O)Nc2ccccc2N2CCCCCC2)CCO1 (configuration not stated) | 0.991% | 7.25% |
| CCS(=O)(=O)NCCNC(=O)c1cc(Cl)c2c(c1)OCCCO2 | 5.01% | -2.3% |
| O=C(NC1CC1)[C@H]1C[C@H]2OCC[C@H]2N(CC2CC2)C1 | 3.52% | -19.5% |
| CC(C)c1ncncc1C(=O)N1CCN(Cc2cscn2)CC1 | -2.56% | -22.9% |
| O=C(c1cc(COc2ccc3c(c2)OCO3)[nH]n1)N1CCOCC1 | -0.0228% | -36.8% |
| Cc1ccc(C(=O)NS(=O)(=O)c2ccccc2C)c(=O)[nH]1 | -0.991% | 10.2% |
| Cc1cccc(OCCC(=O)N2CCCN(C(N)=O)CC2)c1C | 0.542% | 7.91% |
| CCc1ncc(CN(C)C(=O)Nc2cccnc2N2CCCC2)s1 | 2.75% | -14.5% |
| Cc1cc(CNc2cc(Cl)ccc2Cl)no1 | -1.12% | 2.51% |
| COCCOc1cccc(C(=O)N2CCCC(n3cccn3)C2)c1 (configuration not stated) | 1.18% | -14.5% |
| COCC(=O)NC1CC2(CCN(Cc3ccco3)CC2)c2ccccc21 (configuration not stated) | 5.52% | -5.13% |
| Cc1cc(-c2nn(C)c(Cl)c2CN2CCOCC(O)C2)no1 (configuration not stated) | -2.42% | 16.3% |
| COc1ccccc1C(O)CNCc1c(C(C)C)nn(C)c1N(C)C (configuration not stated) | -6.86% | 9.26% |
| CCc1nc(C2CCCN2C(=O)c2cc(C3CC3)[nH]n2)no1 (configuration not stated) | -7.78% | 8.24% |
| CN(Cc1cnn(C)c1)C(=O)NC1CCS(=O)(=O)C1 (configuration not stated) | -2.67% | 14.6% |
| CCc1nc(CN(C)CC2CCN(CCO)CC2)no1 | -1.64% | -1.86% |
| CC(=O)NCc1ccc(C(=O)N2CCCC2c2cnn(C)c2)o1 (configuration not stated) | 1.21% | 21.1% |
| CCN(Cc1cccc2c1OCO2)C(=O)Nc1ccncc1 | -0.0463% | -14.2% |
| Cn1cc(C2CCCN2Cc2csc(-c3ccsc3)n2)cn1 (configuration not stated) | 7.77% | -5.27% |
| Cc1nc(CN2CCc3ncnc(C)c3CC2)cs1 | -3.93% | -9.46% |
| Cc1ncc(CN(C)CC2CCCN2c2cccnn2)s1 (configuration not stated) | 3.27% | 9.48% |
| CCc1nc2n(n1)CC(NCc1ncc(-c3ccccc3)o1)CC2 (configuration not stated) | 0.562% | 9.14% |
| CCOCCCC(=O)NCc1cn2cc(Br)ccc2n1 | 0.599% | -66% |
| COC(=O)c1cccn1C1CCN(C(=O)c2cc(C)ccc2O)CC1 | 3.4% | 21.2% |

| SMILES | Percent Effect [1] | Percent Effect [2] |
| --- | --- | --- |
| Cn1ncc2c1CCCC2NCc1cnc(-c2ccccc2)nc1 (configuration not stated) | 8.81% | -1.99% |
| CCOC(=O)[C@]12CCCN(Cc3nccs3)C[C@H]1CN(C(C)=O)C2 | 2.52% | -5.93% |
| COc1c(C2CCCN2C(=O)c2c[nH]c3ncccc23)c(C)nn1C (configuration not stated) | -1.25% | -20.6% |
| COCC(=O)NCc1cc(=O)n2c(n1)CN(Cc1ccsc1)CCC2 | 5.55% | 10% |
| CCCn1nc(C2CCNCC2)n(Cc2ccccc2)c1=O | -5.32% | -6.93% |
| c1csc(-c2nc(CNC3CCc4ncnn4C3)co2)c1 (configuration not stated) | 1.3% | -1.44% |
| Cc1nn(C)c(C)c1-c1cncc(C2CCN(S(C)(=O)=O)CC2)n1 | -2.63% | -8.32% |
| c1cnc(NCc2noc3c2CN(C2CCOCC2)CC3)nc1 | 2.79% | -7.78% |
| Cc1ccccc1N1CC2(CCN(S(=O)(=O)c3cccs3)C2)CC1=O (configuration not stated) | 0.41% | -0.82% |
| Cc1cnn(CCNCc2csc(-c3cccs3)n2)c1 | -6.55% | 19.3% |
| COCc1ccccc1CNCc1c(C)nn(C)c1N(C)C | 0.533% | 22.6% |
| Cc1ccc(OCCC(=O)NC2CCc3nc(C)cn3C2)cc1 (configuration not stated) | 3.86% | -17.6% |
| COc1c(CNCC(O)c2cccc(F)c2)c(C(C)C)nn1C (configuration not stated) | 7.7% | 15.6% |
| Cc1ccc(N2CC3(CCN(C(=O)c4ccoc4)C3)C2)nn1 | -1.37% | -33.4% |
| CC(=O)N1CCC(Oc2ccc(C#N)cn2)CC1 | -4.74% | -70.8% |
| Cc1ccc(CNC(CN2CCN(C)CC2)c2ccccc2)cc1 (configuration not stated) | 3.88% | -2.09% |
| Cc1cccc(NC(=O)NCCCn2nc3ccccn3c2=O)c1C | 3.46% | 19.3% |
| CCO[C@@H]1CO[C@@]2(CCCN(C(=O)c3ccc(OC)c(F)c3)C2)C1 | 2.11% | -23.8% |
| CNC(=O)CS(=O)(=O)Cc1coc(-c2ccc(F)cc2)n1 | -1.26% | -3.77% |
| CCn1ccnc1CN1CCC(CCC(=O)Nc2ccccc2Cl)CC1 | -0.673% | -30.9% |
| Cn1ccnc1CN1CCN(CC(O)c2ccc(F)c(F)c2)CC1 (configuration not stated) | 1.33% | -1.4% |
| CNS(=O)(=O)CCCN1CCCC1c1noc(C2CC2)n1 (configuration not stated) | -2.37% | 4.89% |
| Cc1cc(CN(C)C(=O)c2cc3c([nH]c2=O)CCCC3=O)no1 | 2.54% | 20.8% |
| C1CC(CN2CCOCC3(CCN(C4CCOCC4)C3)C2)CCO1 (configuration not stated) | 3.19% | -4.37% |
| COc1ccc(S(N)(=O)=O)cc1C(=O)N(C)Cc1cc(C)on1 | -2.1% | -47% |

Reference: ChEMBL document CHEMBL3988442, “University of Dundee, Small-Polar-MMV Screening Library” (2021)
